Calls of active or inactive are those of the source.
Tests used:
[1] = E. coli DRC41 culture turbidity changes, primary screen, E. coli filamentation inducer project, strain DRC41, OD650, 48 h (AID 1152);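 note: E. coli MC1000 strain DRC41 lacking acrAB efflux pump and sulA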; conditions: E. coli DRC41 (acrAB sulA), higher = more signal, called active from +8 up or from −8 down
[2] = small-molecule binders of probe aLefty1, primary screen, biochemical, small-molecule microarray, 635/667 nm fluorescence (AID 1153); conditions: higher = more signal;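 note: score merges spot fluorescence with signal-to-noise ratio from the scanned slide images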
[3] = PSAC antagonists in infected red cells, primary screen, cell-based, P. falciparum Indochina, OD700, 1 h (AID 1154); conditions: P. falciparum Indochina infected RBC osmotic lysis, higher = more signal, called active from +8 up or from −8 down
[4] = PSAC antagonists in infected red cells, primary screen, cell-based, P. falciparum Indochina, OD700, 2 h (AID 1155);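 note: lysis reports solute entry through the parasite surface anion channel PSAC; channel blockers reduce lysis of infected cells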; conditions: P. falciparum Indochina infected erythrocytes, osmotic lysis OD700; higher = more signal, called active from +8 up or from −8 down
[5] = osmotic lysis modulators in infected erythrocytes, primary screen, PSAC antagonist project, cell-based, P. falciparum Indochina, OD700, 3 h (AID 1156); conditions: higher = more signal, called active from +8 up or from −8 down
[6] = PSAC antagonists in infected red cells, primary screen, cell-based, P. falciparum Indochina, OD700, 18 h (AID 1157); conditions: P. falciparum Indochina infected erythrocytes, osmotic lysis OD700, 18 h; higher = more signal, called active from +8 up or from −8 down
[7] = modulators of S6 phosphorylation in cells, primary screen, cell-based, A549, cytoblot, luminescence, serum-stimulated (AID 1158); conditions: A549 phospho-S6 cytoblot, 5 h, higher = more signal;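 note: serum-stimulated A549 lung adenocarcinoma cells; signal is phosphorylated S6 detected by cytoblot immunostaining with HRP secondary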
[8] = target: NADPH oxidase 2 (Homo sapiens) (UniProt P04839); experiment: NOX2-dependent H2O2 signal modulators, primary screen, NOX inhibitor project, cell-based, HEK293-NOX2, PMA-stimulated, Amplex Red fluorescence (AID 1159); conditions: 45 min, higher = more signal, called active from +8 up or from −8 down; note: test concentration not given here
[9] = target: NADPH oxidase 4 (Homo sapiens) (UniProt Q9NPH5); experiment: NOX4-dependent H2O2 signal modulators, primary screen, NOX inhibitor project, cell-based, HEK293-NOX4, tetracycline-induced, Amplex Red fluorescence (AID 1160); conditions: 45 min, higher = more signal, called active from +8 up or from −8 down
[10] = target: NADPH oxidase 5 (Homo sapiens) (UniProt Q96PH1); experiment: NOX5-dependent H2O2 signal modulators, primary screen, NOX inhibitor project, cell-based, HEK293-NOX5, Amplex Red fluorescence (AID 1161); conditions: HEK293-NOX5, ionomycin, 45 min, higher = more signal
[11] = A549 cell viability effects, profiling panel, calcein-AM fluorescence, 48 h, basal (AID 1162); conditions: higher = more signal; note: test concentration not given here
[12] = adipocyte viability effects, profiling panel, cell-based, 3T3-L1 adipocytes, calcein-AM fluorescence, 48 h, basal (AID 1163); conditions: 3T3-L1 adipocytes viability, higher = more signal; note: test concentration not given here
[13] = HepG2 cell viability effects, profiling panel, calcein-AM fluorescence, 48 h, basal (AID 1164); conditions: higher = more signal; note: test concentration not given here
[14] = MM1S cell viability effects, profiling panel, calcein-AM fluorescence, 48 h, basal (AID 1165); conditions: higher = more signal;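 note: viability of MM1S multiple myeloma cells under basal unstimulated conditions; test concentration not given here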
[15] = basal RPMI8226 viability, no added stimulus, profiling panel, cell-based, calcein-AM fluorescence, 48 h, PK04 Diversity Set (AID 1166); conditions: RPMI8226 myeloma viability, higher = more signal;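 note: cells grown under basal conditions without added stimulus; test concentration not given here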
[16] = basal HepG2 mitochondrial membrane potential changes, profiling panel, cell-based, JC-1 fluorescence, 24 h, 100 nL compound (AID 1167); conditions: higher = more signal; note: test concentration not given here
[17] = basal 3T3-L1 adipocyte mitochondrial potential changes, profiling panel, cell-based, JC-1 fluorescence, 3T3-L1 adipocytes, 24 h, 100 nL compound (AID 1168); conditions: JC-1 mitochondrial fluorescence, higher = more signal, called active from +8 up or from −8 down; note: test concentration not given here
[18] = basal RPMI8226 mitochondrial membrane potential changes, profiling panel, cell-based, JC-1 fluorescence, 24 h, 100 nL compound (AID 1169); conditions: RPMI8226 myeloma, JC-1 mitochondrial potential fluorescence, higher = more signal; note: test concentration not given here
[19] = basal MM1S mitochondrial membrane potential changes, profiling panel, cell-based, JC-1 fluorescence, 24 h, 100 nL compound (AID 1170); conditions: higher = more signal; note: test concentration not given here
[20] = A549 lung cancer cell viability effects, profiling panel, resazurin fluorescence, 24 h, PK04 Diversity Set (AID 1171); conditions: higher = more signal, called active from +8 up or from −8 down; note: test concentration not given here

Sequence of NADPH oxidase 2 (Homo sapiens) (P04839 whole entry, looked up): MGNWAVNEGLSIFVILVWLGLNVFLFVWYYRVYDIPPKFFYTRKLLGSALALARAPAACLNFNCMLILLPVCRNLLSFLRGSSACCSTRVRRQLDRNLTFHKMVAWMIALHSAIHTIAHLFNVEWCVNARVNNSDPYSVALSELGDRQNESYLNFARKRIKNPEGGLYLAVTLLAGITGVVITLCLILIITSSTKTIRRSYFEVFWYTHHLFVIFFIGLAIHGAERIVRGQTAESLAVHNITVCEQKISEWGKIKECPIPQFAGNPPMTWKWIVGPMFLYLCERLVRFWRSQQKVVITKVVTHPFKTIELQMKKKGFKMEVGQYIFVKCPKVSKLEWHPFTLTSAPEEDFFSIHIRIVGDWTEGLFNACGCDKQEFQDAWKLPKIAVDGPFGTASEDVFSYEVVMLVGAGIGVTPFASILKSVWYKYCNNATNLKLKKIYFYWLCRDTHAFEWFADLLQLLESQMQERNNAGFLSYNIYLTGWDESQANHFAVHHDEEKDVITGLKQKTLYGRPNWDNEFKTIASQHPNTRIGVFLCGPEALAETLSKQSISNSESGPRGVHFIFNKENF
Sequence of NADPH oxidase 4 (Homo sapiens) (Q9NPH5 whole entry, looked up): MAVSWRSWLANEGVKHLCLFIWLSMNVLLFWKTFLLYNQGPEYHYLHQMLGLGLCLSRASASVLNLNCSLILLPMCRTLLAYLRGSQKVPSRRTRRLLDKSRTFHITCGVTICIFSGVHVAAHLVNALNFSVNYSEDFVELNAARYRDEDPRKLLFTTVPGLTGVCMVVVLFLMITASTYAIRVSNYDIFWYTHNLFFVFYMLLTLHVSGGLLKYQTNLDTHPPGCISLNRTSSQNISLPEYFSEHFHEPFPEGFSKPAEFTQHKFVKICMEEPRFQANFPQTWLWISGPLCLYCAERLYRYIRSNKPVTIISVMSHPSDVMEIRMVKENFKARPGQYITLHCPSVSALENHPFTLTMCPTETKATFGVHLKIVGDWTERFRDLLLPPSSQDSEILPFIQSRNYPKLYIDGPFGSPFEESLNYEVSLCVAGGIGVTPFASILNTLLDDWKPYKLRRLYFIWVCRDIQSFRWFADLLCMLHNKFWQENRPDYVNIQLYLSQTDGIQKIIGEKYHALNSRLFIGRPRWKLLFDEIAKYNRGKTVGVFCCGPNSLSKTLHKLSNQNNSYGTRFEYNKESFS
Sequence of NADPH oxidase 5 (Homo sapiens) (Q96PH1 whole entry, looked up): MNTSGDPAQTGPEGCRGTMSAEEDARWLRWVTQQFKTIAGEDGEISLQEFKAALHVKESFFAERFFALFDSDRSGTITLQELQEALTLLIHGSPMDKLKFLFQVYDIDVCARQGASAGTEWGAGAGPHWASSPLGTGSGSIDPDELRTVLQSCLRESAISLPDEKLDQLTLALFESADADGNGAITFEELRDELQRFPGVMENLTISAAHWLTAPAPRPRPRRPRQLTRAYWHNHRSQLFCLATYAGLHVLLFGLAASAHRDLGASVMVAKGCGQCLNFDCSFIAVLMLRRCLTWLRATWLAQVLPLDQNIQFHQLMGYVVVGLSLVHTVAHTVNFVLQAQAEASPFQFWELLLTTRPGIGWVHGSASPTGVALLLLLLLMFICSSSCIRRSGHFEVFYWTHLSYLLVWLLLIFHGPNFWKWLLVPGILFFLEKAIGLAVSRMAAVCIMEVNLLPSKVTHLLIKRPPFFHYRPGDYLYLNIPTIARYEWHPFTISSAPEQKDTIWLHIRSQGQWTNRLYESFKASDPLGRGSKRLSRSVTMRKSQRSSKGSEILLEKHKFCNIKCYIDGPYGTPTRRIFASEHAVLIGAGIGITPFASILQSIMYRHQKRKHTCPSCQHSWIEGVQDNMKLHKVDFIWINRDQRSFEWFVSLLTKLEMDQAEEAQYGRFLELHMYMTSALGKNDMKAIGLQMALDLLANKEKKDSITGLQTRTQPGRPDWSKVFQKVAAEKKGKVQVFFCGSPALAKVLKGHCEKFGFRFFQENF

SMILES	z-score [1]	composite z-score [2]	z-score [3]	z-score [4]	z-score [5]	z-score [6]	z-score [7]	z-score [8]	z-score [9]	z-score [10]	z-score [11]	z-score [12]	z-score [13]	z-score [14]	z-score [15]	z-score [16]	z-score [17]	z-score [18]	z-score [19]	z-score [20]
C=CCN1C(=O)[C@@]2(CC=C)N=C(c3ccc(OCCCO)cc3)O[C@H]2c2ccccc21	1.92 (inactive)	0.547	34.5 (active)	30.9 (active)	3.11 (inactive)	9.88 (active)	1.63	-2.21 (inactive)	0.796 (inactive)	-0.809	0.248	1.68	-0.515	-3.41	-3.72	1.62	2.61 (inactive)	-1.02	-2.1	-2.08 (inactive)
C=CCC(OC(C)=O)[C@@H]1[C@@H](N(Cc2cc3ccccc3o2)C(=O)c2cccc3ccccc23)c2cc(OCCCO)ccc2N1C(=O)c1ccc(-c2ccccc2)cc1 (stereo not given in full)	1.45 (inactive)	0.0341	1.01 (inactive)	0.0907 (inactive)	0.358 (inactive)	0.554 (inactive)	0.332	0.52 (inactive)	-1.87 (inactive)	-2.43	0.067	0.509	0.168	0.612	-2.25	3.47	0.0822 (inactive)	-0.448	0.955	-0.808 (inactive)
CCOC(=O)C[C@H]1[C@H](OC(=O)c2ccc(-c3ccccc3)cc2)[C@@H](NC(=O)Cc2ccc(OC)cc2)c2cc(OCCCO)ccc2N1C(=O)c1ccccc1	-0.539 (inactive)	0.206	1.84 (inactive)	-0.259 (inactive)	0.438 (inactive)	0.285 (inactive)	1.3	-1.43 (inactive)	-1.72 (inactive)	-0.795	-0.137	0.533	-0.42	0.57	-0.432	1.37	-1.03 (inactive)	0.0293	-0.102	-0.657 (inactive)
COC(=O)[C@@]1(Cc2ccccc2)[C@H]2c3cc(C(=O)N(C)C)n(Cc4ccsc4Br)c3C[C@H]2CN1C(=O)c1ccccc1	-0.775 (inactive)	1.04	6.57 (inactive)	1.07 (inactive)	0.923 (inactive)	1.25 (inactive)	-0.259	-0.111 (inactive)	0.106 (inactive)	0.723	0.209	-1.34	0.369	-1.13	-1.34	1.17	0.332 (inactive)	-0.776	-2	-2.34 (inactive)
CCOC(=O)C1=CC[C@@H](c2ccccc2)N(S(=O)(=O)c2ccc(C)cc2)[C@H]1c1ccccc1C	-0.36 (inactive)	0.589	1.57 (inactive)	0.678 (inactive)	-0.569 (inactive)	0.879 (inactive)	-0.102	0.515 (inactive)	0.226 (inactive)	0.963	-1.42	0.068	-0.0628	-0.247	-0.734	2.59	-0.134 (inactive)	-0.275	-0.271	2.32 (inactive)
COC(=O)[C@]1(CCC(=O)OC(C)(C)C)N=C(c2ccc(OCCCO)cc2)O[C@@H]1c1ccccc1CN=[N+]=[N-]	-1.68 (inactive)	0.235	30.3 (active)	28.3 (active)	-0.615 (inactive)	5.71 (inactive)	-0.0021	-3.48 (inactive)	-1.72 (inactive)	-2.41	-2.13	-0.354	-3.03	-3.55	-3.95	-1.93	-0.718 (inactive)	-1.16	-2.7	-2.22 (inactive)
COC(=O)[C@@]1(CCC(=O)OC(C)(C)C)N=C(c2ccc(OCCCO)cc2)O[C@H]1c1ccccc1N=[N+]=[N-]	-0.871 (inactive)	-0.39	28.2 (active)	25.2 (active)	1.67 (inactive)	5.1 (inactive)	-0.117	-2.9 (inactive)	0.248 (inactive)	-2.56	-1.99	1.12	-1.92	-3.6	-3.93	-0.429	0.581 (inactive)	-1	-2.34	-2.08 (inactive)
COC(=O)[C@@]1(Cc2ccc(F)cc2)[C@H]2c3cc(C(=O)N(C)C)n(Cc4cc(F)c(F)c(F)c4)c3C[C@H]2CN1C(=O)c1ccccc1	-1.42 (inactive)	0.5	4.21 (inactive)	0.548 (inactive)	0.365 (inactive)	1.16 (inactive)	-0.359	0.525 (inactive)	2.18 (inactive)	1.26	-0.917	-0.147	0.178	-0.711	-1.93	0.345	-1.26 (inactive)	-0.803	-1.75	-2.68 (inactive)
CC(C)c1ccc(NN2C(C(O)c3ccc(B(O)O)cc3)C=CC3C(=O)N(c4ccccc4)C(=O)C32)cc1 (stereo not given)	-1.04 (inactive)	0.0595	1.93 (inactive)	0.698 (inactive)	0.421 (inactive)	1.27 (inactive)	-0.999	-1.02 (inactive)	-2.31 (inactive)	-4.18	-1.34	-0.386	-1.28	-0.571	-0.587	-1.75	-1.56 (inactive)	-0.894	0.00559	-0.212 (inactive)

From PubChem BioAssay
